Reference: PubChem BioAssay
The source made the active and inactive calls. Unless noted, how the calls were made is not given here.

How the values were obtained:
[1] = compounds binding Alexa647 anti-His antibody – biochemical, small-molecule microarray, 635 nm fluorescence, artefact control for SMM control protein annotation, primary screen (AID 1128); conditions: higher = more signal;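 further: score merges feature fluorescence with signal-to-noise for each printed compound spot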
[2] = test system: Human papillomavirus type 1a E7 protein (residues 1-88); assay: HPV1a E7 small-molecule binders, primary screen, biochemical, small-molecule microarray, residues 1-88, 635 nm (AID 1129); conditions: small-molecule microarray binding, fluorescence 635 nm; higher = more signal
[3] = target: Focal adhesion kinase 1 (Homo sapiens) (UniProt Q05397); assay: PTK2 protein binding on printed compound slides – biochemical, small-molecule microarray, 635/667 nm fluorescence, BSA, DTT, primary screen (AID 1130); conditions: 635 nm fluorescence, higher = more signal;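 further: composite of spot emission at 667 nm and signal to noise over triplicate slides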
Chain of Focal adhesion kinase 1 (Homo sapiens) (Q05397 whole entry, looked up): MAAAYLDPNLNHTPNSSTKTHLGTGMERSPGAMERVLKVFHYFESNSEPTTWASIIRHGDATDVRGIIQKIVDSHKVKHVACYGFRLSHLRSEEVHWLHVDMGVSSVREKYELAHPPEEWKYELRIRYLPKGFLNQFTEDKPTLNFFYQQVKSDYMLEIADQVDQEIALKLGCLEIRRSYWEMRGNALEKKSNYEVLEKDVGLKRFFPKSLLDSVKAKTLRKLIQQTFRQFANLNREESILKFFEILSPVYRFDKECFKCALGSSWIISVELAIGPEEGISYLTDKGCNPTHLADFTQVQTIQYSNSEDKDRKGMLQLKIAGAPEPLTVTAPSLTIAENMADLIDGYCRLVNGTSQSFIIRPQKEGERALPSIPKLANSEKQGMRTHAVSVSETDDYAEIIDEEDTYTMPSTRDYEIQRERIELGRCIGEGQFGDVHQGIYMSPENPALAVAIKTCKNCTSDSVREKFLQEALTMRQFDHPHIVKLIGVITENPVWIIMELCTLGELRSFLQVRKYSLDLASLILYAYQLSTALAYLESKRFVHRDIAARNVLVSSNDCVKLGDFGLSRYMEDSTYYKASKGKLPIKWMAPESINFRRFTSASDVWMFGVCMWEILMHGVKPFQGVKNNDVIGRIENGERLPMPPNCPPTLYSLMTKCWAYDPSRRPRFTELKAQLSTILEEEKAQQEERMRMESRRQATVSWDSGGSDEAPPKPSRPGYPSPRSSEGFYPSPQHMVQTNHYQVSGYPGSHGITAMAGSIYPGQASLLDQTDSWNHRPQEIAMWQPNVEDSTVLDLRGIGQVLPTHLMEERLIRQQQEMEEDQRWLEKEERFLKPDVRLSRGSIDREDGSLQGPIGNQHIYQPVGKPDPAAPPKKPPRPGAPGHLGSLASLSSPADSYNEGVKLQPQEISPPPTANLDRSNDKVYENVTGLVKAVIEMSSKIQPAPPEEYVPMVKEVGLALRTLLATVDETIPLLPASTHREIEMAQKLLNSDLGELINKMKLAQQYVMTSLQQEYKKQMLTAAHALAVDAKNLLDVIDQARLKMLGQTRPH

[4] = test system: Fibrinogen (Alexa647-labelled); assay: Alexa647-fibrinogen binding to printed small molecules – biochemical, small-molecule microarray, 635/667 nm fluorescence, artefact control for SMM control-protein annotation, profiling panel (AID 1131); conditions: fibrinogen-A647 binding fluorescence, higher = more signal;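 further: z-score merges 667 nm fluorescence with per-spot signal-to-noise over triplicate slides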
[5] = target: Follistatin (Homo sapiens) (UniProt P19883); assay: FST protein binding to printed compounds – biochemical, small-molecule microarray, 635/667 nm fluorescence, primary screen (AID 1132); conditions: 635 nm fluorescence, higher = more signal
Chain of Follistatin (Homo sapiens) (P19883 whole entry, looked up): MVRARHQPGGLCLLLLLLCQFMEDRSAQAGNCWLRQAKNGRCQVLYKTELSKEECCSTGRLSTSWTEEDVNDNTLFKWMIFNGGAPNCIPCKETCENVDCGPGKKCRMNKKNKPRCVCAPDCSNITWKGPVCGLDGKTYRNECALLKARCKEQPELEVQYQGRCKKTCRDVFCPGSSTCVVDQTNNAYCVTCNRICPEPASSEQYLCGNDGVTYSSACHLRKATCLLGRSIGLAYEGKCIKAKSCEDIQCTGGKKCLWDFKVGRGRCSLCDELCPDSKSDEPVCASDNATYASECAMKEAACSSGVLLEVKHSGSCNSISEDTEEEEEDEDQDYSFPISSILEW

[6] = target: Fibroblast growth factor 2 (Homo sapiens) (UniProt P09038); assay: basic fibroblast growth factor binding to printed compounds – biochemical, small-molecule microarray, 635/667 nm fluorescence, primary screen (AID 1133); conditions: FGF2, fluorescence 635/667, higher = more signal
Chain of Fibroblast growth factor 2 (Homo sapiens) (P09038 whole entry, looked up): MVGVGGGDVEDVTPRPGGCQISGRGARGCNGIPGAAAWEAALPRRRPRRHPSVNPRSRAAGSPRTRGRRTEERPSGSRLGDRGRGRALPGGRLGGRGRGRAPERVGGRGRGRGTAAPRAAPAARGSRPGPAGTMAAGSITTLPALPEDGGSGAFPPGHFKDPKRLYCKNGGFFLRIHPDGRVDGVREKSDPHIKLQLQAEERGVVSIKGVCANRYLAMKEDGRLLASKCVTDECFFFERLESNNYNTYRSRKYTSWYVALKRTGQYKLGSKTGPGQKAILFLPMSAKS

[7] = JC-1 mitochondrial potential readout, lung cancer cells – cell-based, A549, JC-1 fluorescence, basal, 24 h, 100 nL, profiling panel (AID 1138); conditions: higher = more signal;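 further: A549 lung adenocarcinoma cells under basal conditions with no added stimulus; test concentration not given here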
Lefty1 = Lefty1 protein binding to printed compounds – biochemical, small-molecule microarray, 635/667 nm fluorescence, primary screen (AID 1139); conditions: fluorescence 635/667, higher = more signal
[8] = test system: wheat germ agglutinin (Triticum aestivum), Alexa647-labelled; assay: Alexa647-WGA lectin binding to printed small molecules – biochemical, small-molecule microarray, 635/667 nm fluorescence, artefact control for SMM control-protein annotation, profiling panel (AID 1140); conditions: WGA-A647 binding, 635 nm fluorescence, higher = more signal;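 further: score merges 667 nm feature emission with signal to noise over triplicate slides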
[9] = target: Luciferin 4-monooxygenase (Photinus pyralis) (UniProt P08659); assay: inhibition of purified Photinus pyralis luciferase – biochemical, luminescence, purified enzyme, 2006 set, primary screen (AID 1141); conditions: purified firefly luciferase, SteadyGlo luminescence, 30 min; higher = more signal, called active from +8 up or from −8 down;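 further: cell-free assay with purified firefly luciferase at 100 ng per well in PBS; test concentration not given here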
Chain of Luciferin 4-monooxygenase (Photinus pyralis) (P08659 whole entry, looked up): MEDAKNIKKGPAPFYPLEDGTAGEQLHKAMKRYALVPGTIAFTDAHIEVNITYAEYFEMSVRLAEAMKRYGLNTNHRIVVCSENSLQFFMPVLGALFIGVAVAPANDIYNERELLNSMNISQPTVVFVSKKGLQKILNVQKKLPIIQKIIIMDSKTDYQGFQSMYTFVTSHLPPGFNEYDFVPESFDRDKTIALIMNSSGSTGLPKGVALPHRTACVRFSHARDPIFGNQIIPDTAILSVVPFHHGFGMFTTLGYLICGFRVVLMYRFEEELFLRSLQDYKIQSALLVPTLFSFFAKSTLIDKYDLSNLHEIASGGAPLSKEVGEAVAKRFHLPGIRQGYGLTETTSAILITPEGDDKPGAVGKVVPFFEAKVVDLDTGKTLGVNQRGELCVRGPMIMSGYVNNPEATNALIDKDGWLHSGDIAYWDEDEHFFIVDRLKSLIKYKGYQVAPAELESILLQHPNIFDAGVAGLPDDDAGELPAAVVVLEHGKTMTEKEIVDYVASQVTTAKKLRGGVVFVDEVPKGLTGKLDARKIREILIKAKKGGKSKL

[10] = test system: Wnt5a (protein binding on small-molecule microarray); assay: small molecules binding Wnt5a protein – biophysical, small-molecule microarray, 635/667 nm fluorescence, primary screen (AID 1142); conditions: 635 nm fluorescence, higher = more signal;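 further: fluorescence read at 667 nm with signal to noise per printed feature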
[11] = ATP-based viability of Huh7 replicon cells – cell-based, CellTiter-Glo luminescence, basal, 48 h, cytotoxicity control for HCV replication inhibitor project, primary screen (AID 1143); conditions: higher = more signal, called active from +8 up or from −8 down;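 further: Huh7 hepatoma cells carrying a hepatitis C replication reporter with no stimulus; test concentration not given here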
[12] = Pseudomonas biofilm growth suppression – PAO1 strain, BacTiter-Glo luminescence, LB-PBS, primary screen (AID 1144); conditions: P. aeruginosa PAO1 biofilm, 12 h, higher = more signal
[13] = basal CRE-LacZ reporter activity in PC12 – cell-based, unstimulated, primary screen (AID 1145); conditions: no forskolin, luminescence, 4.5 h, higher = more signal, called active from +8 up or from −8 down
[14] = forskolin-driven CRE-LacZ activity in PC12 – cell-based, CRE-LacZ reporter, forskolin-stimulated, primary screen (AID 1146); conditions: luminescence, 4.5 h, higher = more signal, called active from +8 up or from −8 down;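 further: PC12 cells with 6xCRE LacZ reporter stimulated by forskolin 10 µM; beta-galactosidase reporter signal reflecting CREB driven transcription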
[15] = target: Streptavidin (Streptomyces avidinii) (UniProt P22629); assay: compounds binding control protein streptavidin – biophysical, small-molecule microarray, 635/667 nm fluorescence, artefact control for SMM compound annotation, primary screen (AID 1147); conditions: higher = more signal;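 further: signal reflects streptavidin binding to arrayed compounds as a control protein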
Chain of Streptavidin (Streptomyces avidinii) (P22629 whole entry, looked up): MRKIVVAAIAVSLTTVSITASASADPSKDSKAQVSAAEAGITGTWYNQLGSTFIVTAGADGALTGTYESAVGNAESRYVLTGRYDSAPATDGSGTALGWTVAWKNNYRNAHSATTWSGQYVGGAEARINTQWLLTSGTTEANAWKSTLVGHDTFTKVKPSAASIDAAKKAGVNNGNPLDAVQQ

[16] = probe aInhba binding on compound microarray – biochemical, small-molecule microarray, 635/667 nm fluorescence, primary screen (AID 1148); conditions: higher = more signal;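 further: score merges 667nm spot fluorescence with signal-to-noise for antibody binding to printed compounds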
Torsin-1A (Homo sapiens) [17] = target: Torsin-1A (Homo sapiens) (UniProt O14656); assay: TOR1A wild-type binding on microarray – cell lysate, small-molecule microarray, lysate, 635/667 nm, primary screen (AID 1149); conditions: COS7 hTOR1A-WT lysate, 635 nm fluorescence, higher = more signal
Chain of Torsin-1A (Homo sapiens) (O14656 whole entry, looked up): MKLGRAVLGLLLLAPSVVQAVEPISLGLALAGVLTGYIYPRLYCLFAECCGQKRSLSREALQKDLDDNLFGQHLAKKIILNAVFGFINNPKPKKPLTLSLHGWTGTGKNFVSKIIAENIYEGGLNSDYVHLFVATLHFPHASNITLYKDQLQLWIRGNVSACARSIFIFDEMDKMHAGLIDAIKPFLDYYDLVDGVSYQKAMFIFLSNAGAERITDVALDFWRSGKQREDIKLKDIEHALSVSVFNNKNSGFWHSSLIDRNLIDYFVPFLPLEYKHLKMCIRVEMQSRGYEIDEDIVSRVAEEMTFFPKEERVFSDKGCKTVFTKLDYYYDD

Torsin-1A (Homo sapiens) [18] = target: Torsin-1A (Homo sapiens) (UniProt O14656); assay: torsin A mutant lysate binding on microarrays – cell lysate, small-molecule microarray, COS7 lysate, 635/667 nm fluorescence, primary screen (AID 1150); conditions: COS7 hTOR1A mutant lysate, 635 nm fluorescence, higher = more signal;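 further: score pools 667 nm emission and signal to noise measuring lysate protein binding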
[19] = test system: Sonic hedgehog protein (Shh); assay: Sonic hedgehog microarray binding compounds – biochemical, small-molecule microarray, 635/667 nm fluorescence, primary screen (AID 1151); conditions: 635 nm fluorescence, higher = more signal;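 further: Shh protein binding to compounds spotted on small-molecule microarray slides; score combines spot fluorescence intensity with signal-to-noise across triplicate slides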

| SMILES | composite z-score [1] | composite z-score [2] | composite z-score [3] | composite z-score [4] | composite z-score [5] | composite z-score [6] | z-score [7] | composite z-score (Lefty1) | composite z-score [8] | z-score [9] | composite z-score [10] | z-score [11] | z-score [12] | z-score [13] | z-score [14] | composite z-score [15] | composite z-score [16] | composite z-score (Torsin-1A (Homo sapiens) [17]) | composite z-score (Torsin-1A (Homo sapiens) [18]) | composite z-score [19] |
| --- | --- | --- | --- | --- | --- | --- | --- | --- | --- | --- | --- | --- | --- | --- | --- | --- | --- | --- | --- | --- |
| COc1ccc(O[C@H]2C=C[C@@H](c3ccccc3)O[C@@H]2COC(=O)CCC(C)=NOC[C@@H](O)COCc2ccco2)cc1 | 0.614 | -0.99 | -0.814 | -3.44 | -2.77 | -2.63 | -0.424 | -1.58 | -0.674 | -0.49 (inactive) | -1.31 | -1.42 (inactive) | 0.104 (inactive) | 3.94 (inactive) | -0.215 (inactive) | -2.51 | -0.443 | -6.12 | -2.73 | -1.09 |
| CO[C@@H]1COC(=O)CC=C[C@H](C)[C@H](OC)COC(=O)[C@@H]2CCCN2C(=O)CC=C[C@H]1C | -0.51 | -0.838 | -0.226 | -2.24 | 1.38 | 1.69 | -0.213 | 1.45 | -1.11 | -0.577 (inactive) | 0.0408 | -0.754 (inactive) | 0.243 (inactive) | 0.609 (inactive) | -0.628 (inactive) | -0.0406 | -0.0112 | 0.719 | 1.22 | 1.83 |
| CC(CCN1CCc2nc(-c3ccccc3)c(-c3ccccc3)cc2C1)=NOC(C)CN1CCCc2nc(C)c(C)cc21 (stereo not given) | -0.929 | 1.15 | 0.382 | 0.96 | 0.94 | 0.541 | 3.46 | 0.659 | 0.379 | 0.397 (inactive) | 0.281 | -1.33 (inactive) | 0.25 (inactive) | 0.894 (inactive) | -0.0977 (inactive) | 0.808 | 0.0785 | 0.373 | 0.432 | 0.667 |
| CCOC(=O)[C@H](CC(C)C)NC(=O)CCC1CC(OC(=O)NCc2ccc3c(c2)OCO3)CC2(CCCC(COC(=O)NCCc3ccc(Cl)cc3)O2)O1 (stereo not given in full) | 0.141 | 0.653 | 0.0146 | -0.092 | 0.62 | 0.671 | 0.387 | 1.14 | 0.669 | 0.621 (inactive) | 0.277 | -0.197 (inactive) | -0.0985 (inactive) | 0.737 (inactive) | 0.501 (inactive) | 0.288 | -0.089 | -0.157 | 0.361 | 1.86 |
| CCN1C(=O)[C@H]2[C@H]3[C@H](O)[C@H](O)CC(=NO[C@@H]4O[C@H](CO)[C@@H](O)[C@H](O)[C@H]4O)[C@H]3CC[C@H]2C1=O | 0.0595 | 0.512 | 0.026 | 0.16 | 0.442 | 0.922 | -0.8 | 0.467 | 0.0622 | 0.217 (inactive) | 0.534 | -1.31 (inactive) | 0.427 (inactive) | 0.246 (inactive) | 0.322 (inactive) | 0.473 | -0.0873 | 0.261 | 0.577 | 0.47 |
| O=C1[C@H]2[C@H]3[C@H](O)[C@H](O)CC(=NOC[C@@H](O)COCc4ccco4)[C@@H]3CC[C@H]2C(=O)N1Cc1ccc2c(c1)OCO2 | -0.133 | -0.499 | -0.347 | -0.952 | 1.35 | 1.56 | 0.96 | 0.793 | -0.63 | -0.0365 (inactive) | 0.0191 | -0.0292 (inactive) | 0.878 (inactive) | -0.0199 (inactive) | 0.506 (inactive) | -0.436 | -0.218 | 3.38 | 3 | 1.55 |
| CC(C)=CCCC(C)=CCON=C1C[C@@H](O)[C@@H](O)[C@@H]2[C@@H]3C(=O)N(Cc4ccc5c(c4)OCO5)C(=O)[C@@H]3CC[C@@H]12 | 1.05 | 1.14 | 0.597 | 0.558 | 1.18 | 0.414 | -0.286 | 0.709 | 0.574 | 0.696 (inactive) | -0.0188 | -0.292 (inactive) | 0.73 (inactive) | 0.252 (inactive) | 0.217 (inactive) | 1.19 | -0.0791 | 1.01 | 0.606 | 0.816 |
| CCN1C(=O)[C@H]2[C@H]3[C@H](O)[C@H](O)CC(=NOC(C)CN4CCCc5nc(C)c(C)cc54)[C@@H]3CC[C@H]2C1=O (stereo not given in full) | -0.245 | 0.509 | 0.335 | 0.116 | 0.703 | 0.462 | 0.623 | 0.737 | -0.393 | 0.126 (inactive) | 0.223 | 0.433 (inactive) | 1.17 (inactive) | -0.882 (inactive) | -0.271 (inactive) | -0.0317 | 0.134 | 0.46 | 0.456 | 0.906 |
| C#CCCCON=C1C[C@@H](O)[C@@H](O)[C@@H]2[C@@H]3C(=O)N(C4CCCCC4)C(=O)[C@@H]3CC[C@@H]12 | 0.16 | 0.256 | 0.394 | 0.486 | 0.513 | 0.0704 | -0.404 | 0.363 | 0.329 | -0.0138 (inactive) | -0.0633 | 0.0192 (inactive) | -0.356 (inactive) | 1.78 (inactive) | -0.0263 (inactive) | -0.383 | -0.286 | -0.0195 | -0.336 | 0.353 |
| COc1cccc([C@H]2Oc3ccc(OC)cc3C(=NO[C@@H](C)c3cc(-c4c(C)cc(C)cc4C)no3)[C@@H]2O)c1 | -0.314 | -0.358 | -0.364 | -1.51 | -2.57 | -2.11 | 0.611 | -2.4 | -0.52 | 0.995 (inactive) | -0.556 | -0.686 (inactive) | 0.409 (inactive) | 1.42 (inactive) | 0.596 (inactive) | -0.756 | -0.23 | -1.26 | -0.489 | -2.3 |
